Screening data deposited in PubChem BioAssay by National Center for Advancing Translational Sciences (NCATS).
Shiga toxin inh – inhibitors of Shiga toxin in Vero cells; Vero cells, Shiga toxin protein synthesis inhibition reporter; inhibition, % at 38.7 µM; actives 9.2% (n = 290,000); AID 2315; in the data active = inhibition mostly above about 28%, no sharp cut-off; inactive = mostly below about 43%; note: 0% is about no effect
Pf growth 48h – inhibits P. falciparum growth in the first generation, 48 h; P. falciparum luciferase growth in erythrocytes, 48 h; Potency, µM (titrated, usually from 28.7 µM), inactives show top-dose activity change, negative = inhibition, actives largely listed as inhibitors; AID 504832; actives 5.9% (n = 310,000); note: potency is the fitted concentration of half-maximal effect; % is set by controls: 0 for no effect and ±100 for the full control effect
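Luciferase-expressing P. falciparum in infected erythrocytes (2% hematocrit, 0.1% parasitemia final) in RPMI 1640/0.5% Albumax were exposed to compound for 48 hours at 37 C, 5% CO2; growth read as luminescence.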
Pf growth 96h – P. falciparum growth inhibition at 96 hour, primary screen for plastid delayed-death inhibitors | P. falciparum luciferase reporter growth, 96 h | Potency, µM (titrated, usually from 28.7 µM), for the others: top-dose activity change, negative = inhibition, most hits filed as inhibitors | actives 6.9% (n = 320,000) | AID 504834; note: potency is the fitted concentration of half-maximal effect; % is set by controls: 0 for no effect and ±100 for the full control effect
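Infected RBCs, 2% Hct / 0.05% parasitemia final; luciferase-reporter P. falciparum; cpd 96 h, 37 C, 5% CO2; luciferase detection reagent; luminescence.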
Cycloheximide cs – counter-screen for Shiga toxin inhibitors: cycloheximide protein synthesis inhibition; max response, %; actives 12% (n = 300,000); AID 2314; cell reporter, cycloheximide protein synthesis inhibition counterscreen; in the data active = max response mostly above about 13%, no sharp cut-off; inactive = mostly below about 14%; note: read at 38.3 µM for the half of the compounds with a filed dose; 0% is about no effect
Marburg entry inh – inhibitors of Marburg virus binding or cell entry; Marburg virus pseudotyped entry inhibition, cell reporter; Potency, µM (doses to about 37.8 µM), for the others: at the top dose activity change, negative = inhibition, hits mostly inhibitors; actives 1.8% (n = 300,000); calls by dose curve; tested in HEK293 cells; note: potency is the fitted concentration of half-maximal effect; % is set by controls: 0 for no effect and ±100 for the full control effect
LASV entry inh – Lassa virus entry inhibition. Lassa virus pseudotype entry inhibition, cell reporter. Potency, µM (titrated, usually from 37.9 µM), inactives show at the top dose activity change, negative = inhibition, most hits filed as inhibitors. actives 1.2% (n = 300,000). AID 540256; calls by dose curve; tested in HEK293 cells; note: potency is the fitted concentration of half-maximal effect; % is set by controls: 0 for no effect and ±100 for the full control effect; nearly all actives have a fitted effect of over 50% in size
An asterisk follows results filed as active; i = inactive; u = inconclusive; x = not tested or not shown; + = active, no number; ! = a repeat was not active; [ ] = another dose, or the depositor's remark. A selection: hits, their analogues and other compounds. The true share with any hit is near 19%. Unless noted, calls come from the whole dose curve; as a rule, active = well fitted inhibition curve with a large enough effect; inconclusive = small, poorly fitted or top-dose-only effect, or another doubt; inactive = no such curve, though single readings can be large or run the other way.

SMILES	Shiga toxin inh	Pf growth 48h	Pf growth 96h	Cycloheximide cs	Marburg entry inh	LASV entry inh
CCN(CC)S(=O)(=O)c1cccc(NC(=O)c2ccc(-n3nc(C)cc3C)cc2)c1	-20	u	u	-1	16µM*	u
COc1cc(-c2csc(N3CCOCC3)n2)cc(OC)c1OC	21	u	u	11	-3%	-9%
COc1cc(-c2nnc(SCC(=O)c3ccc(C)cc3)o2)cc(OC)c1OC	11	1%	u	-1	-10%	u
COc1ccc(/C=C/c2c(-c3ccc(OC)cc3)oc3cccnc23)cc1	31*	u	29%	16*	x	x
CCc1nc2ccc(C(=O)NCCc3ccco3)cc2nc1CC	65*	86%	u	45*	x	x
CN(C[C@H](CC1CCCCC1)N(C[C@H](Cc1ccccc1)N(CCc1ccccc1)N=O)N=O)N=O	-4	13µM*	u	-3	x	x
COc1ccc(C(=O)Nc2cnc3sc(C)nn3c2=O)cc1	46*	96%	u	24*	-3%	20%
Cc1ccc(CNC(=O)COC(=O)c2cc3c(s2)CCC(C)C3)cc1 (stereo not drawn)	15	-4%	-15%	0	u	7.9µM*
CC1CN(CC(=O)N2CCc3[nH]c4ccccc4c3C2)CC(C)O1 (stereo not drawn)	-13	-2%	10%	-2	u	1%
Cc1cccc(C)c1N=C1SC(CC(=O)Nc2c(C)cccc2C)C(=O)N1CCc1ccccn1 (stereo not drawn)	-8	9.3µM*	9.3µM*	-2	15%	-12%
Cc1ccc(N(C(=O)Cn2nnc(-c3ccc(C)o3)n2)C(C(=O)NC2CCCC2)c2ccncc2)cc1 (stereo not drawn)	-7	0%	10µM*	-6	-1%[46.1 µM]	x
CC1CCCN(Cc2c(O)ccc3c(=O)c(-c4ccc(Cl)cc4)coc23)C1 (stereo not drawn)	-2	1µM*	-10%	-1	x	x
CC(NC(=O)CC(O)(C(F)(F)F)C(F)(F)F)c1ccccc1 (stereo not drawn)	6	u	x	-1	21%	1%
Cc1csc(NC(=O)/C=C/c2ccc(C)o2)n1	73*	209%	142%	31*	21%	-10%
COC(=O)C1=C(C)Nc2ncnn2C1c1ccccn1 (stereo not drawn)	36	9%	u	3	10%	33%[14.3 µM]
CC1=C(CC/C(C)=N/NC(N)=S)C(C)(C)CCC1	7	u	-22%	1	21µM*	u
CCCn1c(SCN2C(=O)c3ccccc3C2=O)nc2cc(Cl)ccc2c1=O	-9	11%	39%	-3	16%	u
O=P(O)(CCc1ccccn1)CN1CCOCC1	22	x	5.2µM*	-4	2%	4%
O=C(/C=C/c1ccco1)Nc1nc(-c2ccccc2)cs1	118*	127%	27%	86*	u	u
O=C(N/N=C/c1ccc(N2CCCCC2)o1)C(O)(c1ccccc1)c1ccccc1	-4	13µM*	u	1	-25%	-12%
COC(=O)c1ccc(S(=O)(=O)N2CCOCC2)o1	-12	u	u	-2	x	x
CCOC(=O)/C=C1\SCC(=O)N1CC(O)CN1C(=O)CS/C1=C/C(=O)OCC (stereo not drawn)	x	x	x	x	7%[46.1 µM]	-8%[46.1 µM]
CC(=O)/C=C\c1ccccc1OC(=O)c1cc2ccccc2oc1=O	2	-7%	-26%	11*	x	x
O=C(CN1CCN(S(=O)(=O)c2cc(C(F)(F)F)ccc2Cl)CC1)N1CCc2ccccc2C1	x	13µM*	u	x	x	x
CCCC(C)NC(=O)COc1ccc(Sc2ccc(OCC(=O)NC(C)CCC)cc2)cc1 (stereo not drawn)	-5	7.4µM*	u	-1	u	u
SMILES	Shiga toxin inh	Pf growth 48h	Pf growth 96h	Cycloheximide cs	Marburg entry inh	LASV entry inh
O=C1NC(=O)C(Nc2ccc(Cl)c(Cl)c2)C(=O)N1	x	x	x	x	5%	-6%
CC(=O)NC(Cc1ccc(F)cc1)C(=O)NC1CCN(c2nnnn2-c2ccccc2)CC1 (stereo not drawn)	9	-9%	x	0	-5%	5%
Cc1noc(C)c1COC(=O)c1ccccc1Sc1ccccc1C#N	-10	x	12µM*	0	u	u
O=C(Nc1ccc(O)c2c(=O)cc(-c3ccccc3Cl)oc12)c1ccc(F)cc1	100*!	4%	-7%	88*!	x	x
c1ccc(-c2csc(-n3cccn3)n2)cc1	46	i	72%	51*	7%[46.1 µM]	16%
O=C(Nc1ccccc1)NC1CCCc2ccccc21 (stereo not drawn)	1	u	-13%	2	x	x
O=c1c2[nH]c3ccc(F)cc3c2ncn1CC1CCCO1 (stereo not drawn)	4	18%	17%	-1	17%	u
Cc1cccc(NC(=O)CCS(=O)(=O)c2ccc3c(c2)oc(=O)n3C)c1	-7	5%	8.3µM*	-7	2%[46.1 µM]	10%[46.1 µM]
Cc1ccc(S(=O)(=O)c2nc(-c3ccccc3Cl)oc2N(C)C)cc1	86*	132%	u	57*	-28%	u
Cc1ccc2nc3c(c(N)c2c1)CCN3c1ccccc1	27	u	u	13	u	u
O=S1(=O)C2CC3C=CC2(CN1Cc1ccccc1)O3 (stereo not drawn)	9	x	x	4	x	x
CCOC(=O)Cn1c(C)cc(=O)c2cccc(C)c21	-5	x	-13%	-2	9%	4%
c1ccc2c(CCNc3ncnc4nc[nH]c34)cccc2c1	+	33%	23%	31*	u	1%
CC1CN(C)C(C)c2c1oc1ccc([N+](=O)[O-])cc21 (stereo not drawn)	-24	21%	8%	-2	11%[14.2 µM]	1%
O=c1[nH]c(SCc2nc3c(cnn3-c3ccccc3)c(=O)[nH]2)nc2ccccc12	12	41%	28%	6	1µM*	0.71µM*
O=C(O)c1ccn2c(C(=O)c3ccc(Cl)cc3)c(-c3ccccc3)cc2c1	-6	-1%	34%	-2	-27%[14.2 µM]	-2%
CC(C)NC(=O)Cn1cc(C(=O)COc2ccccc2)c2ccccc21	33	-9%	63%	-2	-17%[46.1 µM]	27%[46.1 µM]
CN(C)/C=C/C(=O)c1ccncc1	-6	-2%	12%	-2	-3%[46.1 µM]	-7%[46.1 µM]
COc1ccc(S(=O)(=O)NCc2cc(-c3ccccc3Cl)no2)cc1	-12	10µM*	-13%	-5	-1%[46.1 µM]	-3%[46.1 µM]
CN(C)[C@@H](Cc1ccccc1)c1ccccc1	x	0%	-24%	x	x	x
Cc1nc2ccccc2nc1N1CCOCC1	11	x	19%	-1	7%	0%
CCCc1nc2oc3ccccc3c(=O)c2c(=O)n1-c1ccccc1	55*	81%	314%	33*	17%	13%
c1ccc2c(N3CCCCC3)nc(N3CCCC3)nc2c1	-9	13µM*	4.7µM*	-1	u	u
COc1ccc(-n2cccc2/C=C2/NC(=O)N(c3cccc(Cl)c3)C2=O)cc1	14	18%	72%	22*	10%	6%
